A short description of experiment [1]: ATG_GRE_CIS: Attagene CIS-FACTORIAL HepG2 Assay for human Glucocorticoid Response Elements (GRE) (AID 2282947). The settings on record: HepG2 GRE cis-reporter, Attagene multiplex mRNA; actives raise or lower the signal. Summed up:
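Reporter transcripts read by RT-PCR with capillary electrophoresis fluorescence after a 24 h chemical exposure of HepG2 cells transiently transfected with multiple cis-element reporter units. Gain or loss fitted against DMSO.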

The nature of experiment [2]: ATG_ISRE_CIS: Attagene CIS-FACTORIAL HepG2 Assay for human Interferon Regulatory Factor 1 (IRF1) binding to an Interferon-Stimulated Response Element (ISRE) (AID 2282948). Particulars: HepG2 ISRE cis-reporter (Attagene), mRNA transcription readout; actives raise or lower the signal. Summed up: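 Read-out: fluorescent RT-PCR products resolved by capillary electrophoresis, reporting endogenous transcription factor activity via ISRE-driven reporter mRNA in transfected HepG2 cells dosed for 24 h; gain or loss fitted relative to DMSO.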

Experiment [3] is described as follows: ATG_M_32_CIS: Attagene CIS-FACTORIAL HepG2 Assay for M32 Transcription Factor (Internal Marker) (AID 2282949).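 Further: background control marker of the multiplexed CIS panel rather than a real target.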 The settings on record: HepG2 Attagene cis-factorial M32 reporter, mRNA; actives raise or lower the signal. In short, it runs like this: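 HepG2 transfectants (cis-regulated reporter transcription units) dosed 24 h. Reporter mRNA by RT-PCR plus CE, analysed as gain or loss relative to DMSO.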

Experiment [4] in a line: ATG_M_06_CIS: Attagene CIS-FACTORIAL HepG2 Assay for M06 Transcription Factor (Internal Marker) (AID 2282950). Particulars: HepG2 Attagene CIS-FACTORIAL M06 internal marker reporter; actives raise or lower the signal. Summed up:
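Fluorescence-labelled RT-PCR products from cis-promoter reporter units, cut with HpaI and resolved by capillary electrophoresis, give the signal. Cells are human HepG2, dosed for 24 h. Serves as background control, fitted relative to DMSO.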

The target of experiment [5] is Hypoxia-inducible factor 1-alpha (Homo sapiens) (UniProt Q16665). Put plainly: ATG_HIF1a_CIS: Attagene CIS-FACTORIAL HepG2 Assay for human Hypoxia Inducible Factor 1 (HIF1A) (AID 2282951). Particulars: HepG2 Attagene cis-factorial HIF1a reporter transcription; actives raise or lower the signal. In short, it runs like this:
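HepG2, transient cis-reporter library, 24 h dosing. RNA → RT (oligo dT) → PCR → 6-FAM primer extension → HpaI → CE. Bidirectional curve fit vs DMSO.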

Experiment [6] concerns the target Hepatocyte nuclear factor 6 (Homo sapiens) (UniProt Q9UBC0). Put plainly: ATG_HNF6_CIS: Attagene CIS-FACTORIAL HepG2 Assay for human Hepatocyte Nuclear Factor 6 (HNF6) (AID 2282952). The settings on record: HepG2 Attagene cis-factorial HNF6 reporter transcription; actives raise or lower the signal. In short, it runs like this: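 Endogenous transcription factor activity in human HepG2 liver cells was captured through cis-regulated reporter constructs. After 24 h treatment, reporter mRNA was measured by RT-PCR with capillary electrophoresis, and activity was fitted in both directions relative to DMSO.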

In experiment [7] the target is Heat shock factor protein 1 (Homo sapiens) (UniProt Q00613). Kind of experiment: ATG_HSE_CIS: Attagene CIS-FACTORIAL HepG2 Assay for human Heat Shock Transcription Factor 1 (HSE) (AID 2282953). Particulars: HepG2 HSE cis-reporter, Attagene RNA transcription; actives raise or lower the signal. In short, it runs like this:
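After a 24 h incubation with test chemical, transfected HepG2 cells were harvested for RNA; reporter transcripts were measured by RT-PCR and capillary electrophoresis. Values reflect gain or loss of signal relative to DMSO.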

Experiment [8] can be described thus: ATG_MRE_CIS: Attagene CIS-FACTORIAL HepG2 Assay for human Metal Responsive Element (MRE) (AID 2282954). The settings on record: HepG2 MRE cis-reporter transcription, Attagene multiplex; actives raise or lower the signal. Summed up:
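Endogenous MRE-dependent transcription read as reporter mRNA in transiently transfected human HepG2 cells at 24 h. RNA reverse-transcribed, PCR-amplified, labelled and resolved by capillary electrophoresis; gain or loss relative to DMSO.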

Experiment [9] in a line: ATG_PBREM_CIS: Attagene CIS-FACTORIAL HepG2 Assay for human Phenobarbital-responsive Enhancer Module (PBREM) (AID 2282955). Particulars: HepG2 PBREM cis-reporter, Attagene multiplexed transcription; actives raise or lower the signal. Summed up: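 HepG2, transient MRTU transfection, 24 h dosing; RNA → oligo(dT) RT → PCR → 6-FAM extension → HpaI → CE. Bidirectional fit vs DMSO.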

The target in experiment [10] is Paired box protein Pax-6 (Homo sapiens) (UniProt P26367). Kind of experiment: ATG_Pax6_CIS: Attagene CIS-FACTORIAL HepG2 Assay for human Paired Box 6 (PAX6) (AID 2282956). The settings on record: HepG2 CIS-FACTORIAL PAX6 reporter transcription, RNA readout; actives raise or lower the signal. In short, it runs like this: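 Readout: reporter transcript fluorescence after RT-PCR and capillary electrophoresis. Cells: HepG2, transiently transfected with cis-regulated MRTUs. Exposure 24 h. Gain or loss of signal fitted bidirectionally relative to DMSO.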
Sequence of Paired box protein Pax-6 (Homo sapiens) (P26367 whole entry, looked up): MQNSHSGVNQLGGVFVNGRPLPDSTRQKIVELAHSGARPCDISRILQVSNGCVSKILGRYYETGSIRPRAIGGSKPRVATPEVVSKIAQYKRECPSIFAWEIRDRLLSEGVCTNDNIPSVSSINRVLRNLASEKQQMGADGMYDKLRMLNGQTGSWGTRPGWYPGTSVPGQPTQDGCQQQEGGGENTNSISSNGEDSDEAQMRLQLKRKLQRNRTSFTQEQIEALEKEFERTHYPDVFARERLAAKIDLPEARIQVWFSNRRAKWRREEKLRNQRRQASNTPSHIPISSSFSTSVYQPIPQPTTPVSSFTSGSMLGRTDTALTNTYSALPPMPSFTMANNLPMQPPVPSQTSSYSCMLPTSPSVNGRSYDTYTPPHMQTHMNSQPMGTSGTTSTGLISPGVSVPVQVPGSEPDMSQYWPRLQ

Experiment [11] is described as follows: ATG_PXRE_CIS: Attagene CIS-FACTORIAL HepG2 Assay for human Pregnane X Receptor Element (PXRE) (AID 2282957). The settings on record: HepG2 Attagene CIS-FACTORIAL PXRE reporter, mRNA; actives raise or lower the signal. Summed up:
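Endogenous transcription factor activity in HepG2 was gauged through induction of reporter mRNA driven by a cis-regulating promoter element, sampled 24 h post-treatment. Activity was fitted in both directions against DMSO negative control.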

The nature of experiment [12]: ATG_PPRE_CIS: Attagene CIS-FACTORIAL HepG2 Assay for human Peroxisome Proliferator-activated Response Element (PPRE) (AID 2282958). Particulars: HepG2 PPRE cis-element reporter, Attagene transcription factor profiling; actives raise or lower the signal. Summed up: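 Transcript-level reporter induction in transfected HepG2 cells after 24 h chemical exposure, quantified by fluorescence from RT-PCR products separated by capillary electrophoresis.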

Experiment [13] is described as follows: ATG_Sox_CIS: Attagene CIS-FACTORIAL HepG2 Assay for human SRY-box transcription factor (SOX) (AID 2282960). The settings on record: HepG2 Attagene cis-factorial SOX reporter, mRNA; actives raise or lower the signal. Summed up:
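Cells were transfected with reporter constructs under cis-regulatory promoters, then exposed to chemicals for 24 h. Reporter transcripts were quantified by fluorescence after RT-PCR and capillary electrophoresis; activity was fitted in both directions against DMSO.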

For experiment [14], the target named is Transcription factor Sp1 (Homo sapiens) (UniProt P08047). Put plainly: ATG_Sp1_CIS: Attagene CIS-FACTORIAL HepG2 Assay for human Specificity Protein 1 (Sp1) (AID 2282961). The settings on record: HepG2 Sp1 cis-reporter transcription, actives raise or lower the signal. In short, it runs like this:
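Measures mRNA induction of an Sp1-linked reporter in HepG2 cells 24 h post-dosing. Multiplexed reporters read by RT-PCR and capillary electrophoresis; DMSO serves as negative control and baseline.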

Experiment [15] can be described thus: ATG_SREBP_CIS: Attagene CIS-FACTORIAL HepG2 Assay for human Sterol Regulatory Element Binding (SREBP) (AID 2282962). Particulars: HepG2 Attagene cis-factorial SREBP reporter, mRNA; actives raise or lower the signal. Summed up: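 Readout: fluorescent reporter-transcript peaks resolved by capillary electrophoresis after RT-PCR. Cells were human HepG2 carrying transfected cis-promoter reporter constructs, dosed for 24 h. Gain or loss of signal was fitted against DMSO controls.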

The target in experiment [16] is Signal transducer and activator of transcription 3 (Homo sapiens) (UniProt P40763). Put plainly: ATG_STAT3_CIS: Attagene CIS-FACTORIAL HepG2 Assay for human Signal Transducer and Activator of Transcription 3 (STAT3) (AID 2282963). The settings on record: HepG2, Attagene cis-factorial STAT3 reporter transcription; actives raise or lower the signal. Summed up:
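Readout is reporter transcript quantified by RT-PCR and capillary electrophoresis, with 6-FAM primer extension and HpaI digestion. Total RNA is taken 24 h after dosing transiently transfected HepG2 carrying cis-regulated reporter units. Bidirectional fit against DMSO.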

Experiment [17] in a line: ATG_TA_CIS: Attagene CIS-FACTORIAL HepG2 Assay for human TA Basal Promoter (AID 2282964). The settings on record: HepG2 Attagene CIS-factorial TA basal promoter reporter; actives raise or lower the signal. Summed up:
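Multiplexed mRNA reporter assay, HepG2, 24 h. Reporter cDNA amplified, 6-FAM primer-extended, HpaI-cut, CE-sized; DMSO = negative control and baseline.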

Experiment [18] can be described thus: ATG_TCF_b_cat_CIS: Attagene CIS-FACTORIAL HepG2 Assay for human T-Cell-Factor with beta-catenin (TCF/b-cat) (AID 2282965). Particulars: HepG2 TCF/beta-catenin cis-reporter transcription, actives raise or lower the signal. Summed up:
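Endogenous transcription factor activity is captured through cis-promoter reporter constructs transiently introduced into human HepG2 liver cells. Induced reporter mRNA is measured after 24 h and fitted bidirectionally relative to DMSO.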

A short description of experiment [19]: ATG_RORE_CIS: Attagene CIS-FACTORIAL HepG2 Assay for human RAR-related Orphan Receptor Element (RORE) (AID 2282959). Particulars: HepG2 Attagene cis-factorial RORE reporter, mRNA; actives raise or lower the signal. Summed up:
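Multiplexed reporter assay measuring mRNA induction from a cis promoter element in transiently transfected HepG2 cells after 24 h treatment. Detection via RT-PCR and capillary electrophoresis fluorescence; DMSO serves as baseline.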

The target of experiment [20] is Bile acid receptor (Homo sapiens) (UniProt Q96RI1). Kind of experiment: ATG_IR1_CIS: Attagene CIS-FACTORIAL HepG2 Assay for human Nuclear Receptor Subfamily 1 Group H Member 4 (NR1H4), IR1 submotif (AID 2282946). The settings on record: IR1 reporter transcription, actives raise or lower the signal. In short, it runs like this:
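HepG2 cells transiently transfected with multiplexed cis-element reporter units read endogenous transcription factor activity. After 24 h compound exposure, reporter mRNA was quantified by RT-PCR, fluorescent labelling, HpaI digestion and capillary electrophoresis; bidirectional fitting versus DMSO baseline.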

The structures appear in SMILES notation. The source made the active and inactive calls. How the source made its calls: active means hit-call score of the fitted dose curve at least 0.9, where 1 is the maximum; inactive means score below 0.9.

Sequence of Heat shock factor protein 1 (Homo sapiens) (Q00613 whole entry, looked up): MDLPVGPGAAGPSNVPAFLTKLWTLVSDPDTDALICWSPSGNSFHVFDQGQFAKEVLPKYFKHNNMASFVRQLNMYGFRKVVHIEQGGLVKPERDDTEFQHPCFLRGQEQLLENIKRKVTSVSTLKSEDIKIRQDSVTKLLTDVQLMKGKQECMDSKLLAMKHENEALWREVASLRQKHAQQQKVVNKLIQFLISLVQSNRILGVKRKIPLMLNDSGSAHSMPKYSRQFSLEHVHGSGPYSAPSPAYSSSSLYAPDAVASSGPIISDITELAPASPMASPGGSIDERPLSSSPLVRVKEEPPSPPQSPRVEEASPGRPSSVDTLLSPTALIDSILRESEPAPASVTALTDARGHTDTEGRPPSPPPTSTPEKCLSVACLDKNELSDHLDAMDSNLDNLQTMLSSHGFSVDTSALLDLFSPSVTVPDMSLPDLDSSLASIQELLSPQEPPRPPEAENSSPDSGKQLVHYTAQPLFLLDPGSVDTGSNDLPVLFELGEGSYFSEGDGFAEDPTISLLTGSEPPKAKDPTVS
Sequence of Signal transducer and activator of transcription 3 (Homo sapiens) (P40763 whole entry, looked up): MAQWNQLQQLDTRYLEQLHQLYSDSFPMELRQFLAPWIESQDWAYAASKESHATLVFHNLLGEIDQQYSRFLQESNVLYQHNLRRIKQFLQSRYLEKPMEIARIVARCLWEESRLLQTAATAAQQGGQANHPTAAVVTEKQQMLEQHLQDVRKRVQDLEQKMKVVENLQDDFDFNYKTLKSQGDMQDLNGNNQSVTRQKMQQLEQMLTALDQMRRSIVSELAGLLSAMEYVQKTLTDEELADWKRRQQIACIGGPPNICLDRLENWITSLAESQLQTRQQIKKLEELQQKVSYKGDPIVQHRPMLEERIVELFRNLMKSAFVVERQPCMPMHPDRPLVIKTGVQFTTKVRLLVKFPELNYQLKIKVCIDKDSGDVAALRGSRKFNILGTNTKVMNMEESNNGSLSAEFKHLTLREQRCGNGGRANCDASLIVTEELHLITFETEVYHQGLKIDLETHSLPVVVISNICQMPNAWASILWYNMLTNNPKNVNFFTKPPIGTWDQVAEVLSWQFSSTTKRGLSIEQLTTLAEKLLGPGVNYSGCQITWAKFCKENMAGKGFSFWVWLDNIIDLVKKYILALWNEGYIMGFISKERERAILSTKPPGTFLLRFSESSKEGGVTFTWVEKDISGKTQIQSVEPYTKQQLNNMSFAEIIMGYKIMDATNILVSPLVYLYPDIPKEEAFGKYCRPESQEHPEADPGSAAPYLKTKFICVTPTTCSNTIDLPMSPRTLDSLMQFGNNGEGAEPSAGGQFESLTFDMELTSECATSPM
Sequence of Hypoxia-inducible factor 1-alpha (Homo sapiens) (Q16665 whole entry, looked up): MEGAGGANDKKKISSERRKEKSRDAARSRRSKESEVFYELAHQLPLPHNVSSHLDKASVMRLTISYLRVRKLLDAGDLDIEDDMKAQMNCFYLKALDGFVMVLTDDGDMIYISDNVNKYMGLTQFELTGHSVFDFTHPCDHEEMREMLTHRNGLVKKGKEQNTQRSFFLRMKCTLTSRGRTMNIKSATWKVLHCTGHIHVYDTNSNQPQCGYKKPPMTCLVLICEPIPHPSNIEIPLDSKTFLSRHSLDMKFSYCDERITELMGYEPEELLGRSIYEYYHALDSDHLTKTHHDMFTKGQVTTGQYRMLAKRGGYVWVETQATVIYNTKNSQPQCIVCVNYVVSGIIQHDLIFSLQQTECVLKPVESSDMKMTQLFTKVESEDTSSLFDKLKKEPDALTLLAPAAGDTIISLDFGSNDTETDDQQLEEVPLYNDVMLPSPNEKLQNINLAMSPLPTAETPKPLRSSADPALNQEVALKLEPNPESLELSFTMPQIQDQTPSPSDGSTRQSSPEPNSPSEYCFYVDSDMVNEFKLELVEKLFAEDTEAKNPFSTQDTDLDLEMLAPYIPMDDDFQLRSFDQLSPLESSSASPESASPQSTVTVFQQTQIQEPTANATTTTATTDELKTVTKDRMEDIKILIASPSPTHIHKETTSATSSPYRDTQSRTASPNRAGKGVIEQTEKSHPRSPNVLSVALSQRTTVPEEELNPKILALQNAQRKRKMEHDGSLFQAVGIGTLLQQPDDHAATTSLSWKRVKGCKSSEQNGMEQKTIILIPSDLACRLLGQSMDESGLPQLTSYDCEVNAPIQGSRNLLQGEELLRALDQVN
Sequence of Transcription factor Sp1 (Homo sapiens) (P08047 whole entry, looked up): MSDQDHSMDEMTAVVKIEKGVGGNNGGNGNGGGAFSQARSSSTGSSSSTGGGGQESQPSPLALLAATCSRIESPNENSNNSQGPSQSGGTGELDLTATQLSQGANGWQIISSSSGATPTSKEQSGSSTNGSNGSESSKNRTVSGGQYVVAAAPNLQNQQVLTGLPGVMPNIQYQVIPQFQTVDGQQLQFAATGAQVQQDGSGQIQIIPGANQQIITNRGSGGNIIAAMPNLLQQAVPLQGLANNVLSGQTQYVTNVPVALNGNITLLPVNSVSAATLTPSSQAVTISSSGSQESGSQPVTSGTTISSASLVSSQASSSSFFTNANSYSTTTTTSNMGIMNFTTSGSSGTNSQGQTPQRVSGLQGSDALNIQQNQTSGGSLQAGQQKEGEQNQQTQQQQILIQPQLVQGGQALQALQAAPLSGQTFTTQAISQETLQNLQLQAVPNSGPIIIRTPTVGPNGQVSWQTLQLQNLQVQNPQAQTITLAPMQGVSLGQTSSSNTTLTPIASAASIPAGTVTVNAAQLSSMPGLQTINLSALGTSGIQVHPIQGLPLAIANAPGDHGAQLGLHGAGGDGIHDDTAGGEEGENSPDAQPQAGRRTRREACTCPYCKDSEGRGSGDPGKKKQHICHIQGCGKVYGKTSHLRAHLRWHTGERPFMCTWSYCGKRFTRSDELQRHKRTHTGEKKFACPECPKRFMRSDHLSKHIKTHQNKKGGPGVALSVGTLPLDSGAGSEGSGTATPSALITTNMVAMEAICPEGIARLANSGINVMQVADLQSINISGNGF
Sequence of Hepatocyte nuclear factor 6 (Homo sapiens) (Q9UBC0 whole entry, looked up): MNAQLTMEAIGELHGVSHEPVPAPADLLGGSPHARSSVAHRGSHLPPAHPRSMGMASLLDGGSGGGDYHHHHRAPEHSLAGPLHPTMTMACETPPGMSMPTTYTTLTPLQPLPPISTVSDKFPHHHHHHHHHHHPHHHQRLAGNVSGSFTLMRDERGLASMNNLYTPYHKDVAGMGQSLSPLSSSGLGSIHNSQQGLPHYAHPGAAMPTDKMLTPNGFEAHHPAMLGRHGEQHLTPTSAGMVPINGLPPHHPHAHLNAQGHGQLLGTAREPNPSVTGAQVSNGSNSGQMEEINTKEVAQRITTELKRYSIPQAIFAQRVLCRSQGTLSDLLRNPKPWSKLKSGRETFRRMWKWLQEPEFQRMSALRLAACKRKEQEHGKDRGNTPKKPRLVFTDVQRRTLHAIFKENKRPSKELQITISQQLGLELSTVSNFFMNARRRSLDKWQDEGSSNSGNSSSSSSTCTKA
Sequence of Bile acid receptor (Homo sapiens) (Q96RI1 whole entry, looked up): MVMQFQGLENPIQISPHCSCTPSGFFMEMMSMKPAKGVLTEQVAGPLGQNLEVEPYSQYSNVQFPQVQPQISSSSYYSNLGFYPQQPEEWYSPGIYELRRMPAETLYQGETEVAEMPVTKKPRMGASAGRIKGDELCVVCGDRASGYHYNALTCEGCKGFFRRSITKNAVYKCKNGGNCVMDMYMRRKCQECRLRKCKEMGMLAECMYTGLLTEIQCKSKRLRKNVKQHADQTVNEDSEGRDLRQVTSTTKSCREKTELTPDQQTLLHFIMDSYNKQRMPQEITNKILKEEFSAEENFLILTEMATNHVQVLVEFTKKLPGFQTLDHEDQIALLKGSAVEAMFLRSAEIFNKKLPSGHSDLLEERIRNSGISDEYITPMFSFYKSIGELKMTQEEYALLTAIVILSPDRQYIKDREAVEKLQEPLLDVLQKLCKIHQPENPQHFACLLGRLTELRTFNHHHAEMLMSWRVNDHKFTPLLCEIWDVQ

As for `CCOc1ccc(N=Nc2ccc(C=Cc3ccc(N=Nc4ccc(OCC)cc4)cc3S(=O)(=O)O)c(S(=O)(=O)O)c2)cc1`, the compound was called inactive in experiment [1], in experiment [2], in experiment [3], in [4], in [5] and in experiment [6]. Moreover, the result in experiment [7], in [8], in experiment [9], in experiment [10], in experiment [12] and in experiment [13] was inactive. Besides, the compound was called inactive in experiment [14], in experiment [15], in experiment [16], in experiment [17] and in experiment [18]. Further, in [11], the AC50 (usually the concentration giving half of the maximal activity seen) was 39.9 µM (active).

For the compound `CCO/C=C1\N=C(c2ccccc2)OC1=O`, the outcome in [1], in experiment [2], in [3], in [4], in experiment [5] and in experiment [6] was inactive. Further, the compound was called inactive in [7], in experiment [8], in experiment [9], in experiment [12], in [19] and in experiment [13]. Besides, the result in experiment [14], in experiment [15], in [16], in experiment [17] and in experiment [18] was inactive. In addition, the AC50 in experiment [11] is 63.8 µM (active).

`CCCCCCCCCC(=O)OC`: the result in [20], in experiment [3], in experiment [4], in experiment [6], in experiment [7] and in experiment [8] was inactive. In addition, the result in experiment [9], in experiment [10], in experiment [11], in experiment [12], in [19] and in [13] was inactive. Moreover, the call in [14], in experiment [15] and in experiment [16] was inactive.

For `CCOC(=O)[C@@H](C)Oc1ccc(Oc2nc3ccc(Cl)cc3o2)cc1`, the call in experiment [20], in experiment [2], in [5], in [6], in experiment [7] and in experiment [8] was inactive. Besides, the result in experiment [9], in experiment [10], in experiment [11], in experiment [13], in experiment [14] and in experiment [15] was inactive. Also, the compound was classed as inactive in [16], in experiment [17] and in [18]. Moreover, the AC50 in experiment [12] is 100 µM (active).

These data come from PubChem BioAssay (EPA / NIEHS).
